Measured values reported in PubChem BioAssay (EPA / NIEHS).
Values joined by “and” are separate entries in the source; they are usually repeats but may differ in a detail not shown here. Equal values may be shown once. More than one record can exist for a structure, and the calls need not agree. Active and inactive are the calls of the source. The calls were made as follows: active = hit-call score of the fitted dose curve at least 0.9, where 1 is the maximum; inactive = score below 0.9.

Legend:
[1] = read-out: Vascular endothelial growth factor receptor 2 (Homo sapiens) (UniProt P35968); test: BSK_4H_VEGFRII: BioMAP Diversity Plus: 4H Assay for Vascular endothelial growth factor receptor 2 (VEGFR2) Biomarker Activity (AID 2283031); details: primary human endothelial cells (HUVEC); actives raise or lower the signal;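 as to AC50: cell-surface VEGFR2 protein level quantified by ELISA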
How it was run: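 In this multiplexed HUVEC system, biomarker ELISA was performed after 24 h chemical exposure. Parallel SRB staining (TCA fixation, 560 nm) tracked cytotoxicity; DMSO served as baseline.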

[2] = read-out: Human Leukocyte Antigen - DR isotype (HLADR), HLA-DRA (gene 3122); test: BSK_BE3C_HLADR: BioMAP Diversity Plus: BE3C Assay for Human Leukocyte Antigen - DR isotype (HLADR) Biomarker Activity (AID 2283032); details: primary human bronchial epithelial cells; actives raise or lower the signal
How it was run: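 Primary human bronchial epithelial cells (BE3C); 24 h chemical exposure; HLA-DR by ELISA; bidirectional curve fit vs DMSO baseline.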

[3] = read-out: Vascular cell adhesion molecule 1 (VCAM1), VCAM1 (gene 7412); test: BSK_4H_VCAM1: BioMAP Diversity Plus: 4H Assay for Vascular cell adhesion molecule 1 (VCAM1) Biomarker Activity (AID 2283033); details: primary human endothelial cells (HUVEC); actives raise or lower the signal
How it was run: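 HUVEC, 24 h post-dose; VCAM-1 by ELISA. Bidirectional curve fit vs DMSO baseline. Parallel SRB total-protein stain (0.1% SRB after 10% TCA fixation, 560 nm) for cytotoxicity.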

[4] = read-out: Interferon-gamma inducible Protein 10 (IP10), CXCL10 (gene 3627); test: BSK_BE3C_IP10: BioMAP Diversity Plus: BE3C Assay for Interferon-gamma inducible Protein 10 (IP10) Biomarker Activity (AID 2283034); details: primary human bronchial epithelial cells; actives raise or lower the signal
How it was run: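 ELISA readout of IP-10 in BE3C system: primary human bronchial epithelial cells, 24 h post-dosing; bidirectional curve fit vs DMSO baseline.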

[5] = read-out: Monokine induced gamma interferon (MIG), CXCL9 (gene 4283); test: BSK_BE3C_MIG: BioMAP Diversity Plus: BE3C Assay for Monokine induced gamma interferon (MIG) Biomarker Activity (AID 2283035); details: primary human bronchial epithelial cells; actives raise or lower the signal
How it was run: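 hu bronchial epithelial 1° cells, 24 h cpd; MIG by ELISA; bidirectional fit, DMSO = baseline.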

[6] = read-out: Transforming growth factor beta 1 (TGFb1), TGFB1 (gene 7040); test: BSK_BE3C_TGFb1: BioMAP Diversity Plus: BE3C Assay for Transforming growth factor beta 1 (TGFb1) Biomarker Activity (AID 2283036); details: primary human bronchial epithelial cells; actives raise or lower the signal
How it was run: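 Read-out: ELISA for TGF-b1 in primary human bronchial epithelial cultures, 24 h post-dose. Bidirectional curve fitting vs DMSO control; gain or loss of signal both scored.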

[7] = read-out: Plasminogen activator inhibitor-1 (PAI1), SERPINE1 (gene 5054); test: BSK_BE3C_PAI1: BioMAP Diversity Plus: BE3C Assay for Plasminogen activator inhibitor-1 (PAI1) Biomarker Activity (AID 2283037); details: primary human bronchial epithelial cells; actives raise or lower the signal
How it was run: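 ELISA read-out of PAI-1 from human bronchial epithelial primary cells, 24 h post-dosing; bidirectional curve fit vs DMSO baseline, gain or loss of signal scored.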

[8] = read-out: urokinase plasminogen activator (uPA), PLAU (gene 5328); test: BSK_BE3C_uPA: BioMAP Diversity Plus: BE3C Assay for urokinase plasminogen activator (uPA) Biomarker Activity (AID 2283038); details: primary human bronchial epithelial cells; actives raise or lower the signal
How it was run: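 Using confluent primary human lung bronchial epithelial cultures, we dosed chemicals, waited 24 h, then ran a uPA ELISA, fitting bidirectionally against DMSO.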

[9] = read-out: Urokinase-type plasminogen activator receptor (uPAR), PLAUR (gene 5329); test: BSK_BE3C_uPAR: BioMAP Diversity Plus: BE3C Assay for Urokinase-type plasminogen activator receptor (uPAR) Biomarker Activity (AID 2283039); details: primary human bronchial epithelial cells; actives raise or lower the signal
How it was run: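 ELISA readout of uPAR on human lung primary bronchial epithelial cells, 24 h post-dosing. Bidirectional curve fit relative to DMSO vehicle baseline; gain or loss of signal both scored.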

[10] = read-out: Interleukin-6 (IL6), IL6 (gene 3569); test: BSK_CASM3C_IL6: BioMAP Diversity Plus: CASM3C Assay for Interleukin-6 (IL6) Biomarker Activity for (AID 2283040); details: primary human coronary artery smooth muscle cells; actives raise or lower the signal

Measured: AC50

CCCCCCCCC(=O)O
inactive: all assays above

CCC(C)(C)C1CCC(O)CC1 (configuration not stated)
inactive: all assays above

CC(=O)CC(C)(C)O
inactive: all assays above

Cc1cc(C)c(O)c(C)c1
inactive: all assays above

NC(=O)N(O)[C@@H]1C=C[C@H](Oc2cccc(Oc3ccc(F)cc3)c2)C1
active: [4] 30.7 µM
inactive: all other assays above

CCCCCCCC(=O)O
inactive: all assays above

C[C@@H]1C[C@H]2[C@@H]3CCC4=CC(=O)C=C[C@]4(C)[C@@]3(F)[C@@H](O)C[C@]2(C)[C@@]1(O)C(=O)COP(=O)(O)O
inactive: [1] | [2] | [3] | [4] | [5] | [6] | [7] | [8] | [9]
active: [7] 0.763 µM | [10] 158 nM and 1.34 µM and 690 nM

COC(=O)CCCCC(=O)OC
inactive: all assays above

CCN(CC)CCNc1ccc(CNC=O)c2sc3ccc(OC)cc3c(=O)c12
inactive: [5] | [6]
active: [1] 20 µM | [2] 11 µM | [3] 30.7 µM | [4] 14.3 µM | [7] 1.61 µM | [8] 20 µM | [9] 12.9 µM | [10] 20 µM

FC(F)(I)C(F)(F)C(F)(F)C(F)(F)C(F)(F)C(F)(F)I
inactive: [1]
active: [1] 55.1 µM and 7.3 µM | [4] 18.4 µM and 16.9 µM and 45.2 µM | [5] 45.1 µM [middle of 5 runs] | [7] 24.9 µM [middle of 5 runs] | [8] 40.3 µM [middle of 5 runs] | [9] 43.5 µM [middle of 5 runs] | [10] 35.9 µM [middle of 5 runs]

Cc1cc(CCN2CCN(c3nsc4ccccc34)CC2)cc2c1NC(=O)CC2(C)C
inactive: [1]
active: [2] 28.9 µM | [3] 22.3 µM | [4] 30.4 µM | [5] 34.4 µM | [6] 27.2 µM | [7] 32.6 µM | [8] 31.3 µM | [9] 31.2 µM

CCCOC(=O)c1ccc(O)cc1
inactive: all assays above

ClC1=C(Cl)C(Cl)(Cl)C(Cl)=C1Cl
inactive: [1]
active: [2] 6.39 µM | [3] 6.5 µM | [4] 6.61 µM | [5] 10.1 µM | [6] 5.53 µM | [7] 5.25 µM | [8] 7.28 µM | [9] 8.37 µM | [10] 5.48 µM

CCc1ccc(CCOc2ccc(CC3SC(=O)NC3=O)cc2)nc1 (configuration not stated)
inactive: all assays above

CCCCOCCO
inactive: all assays above

NCC(F)(F)C(F)(F)C(F)(F)C(F)(F)C(F)(F)C(F)(F)C(F)(F)F
inactive: [1] | [2] | [3] | [4] | [5] | [7] | [8] | [9] | [10]
active: [1] 7.22 µM

Oc1cccc(O)c1
inactive: all assays above

CC(C)(C)c1cc(C(C)(C)C)c(O)c(C(C)(C)C)c1
active: [8] 5.06 µM
inactive: all other assays above

CCCCCCC(=O)O
inactive: all assays above

N#C[C@@H]1CC(F)(F)CN1C(=O)CNC1CC2CCC(C1)N2c1ncccn1 (some centres not stated)
inactive: all assays above

OCCC(F)(F)C(F)(F)C(F)(F)C(F)(F)C(F)(F)C(F)(F)F
active: [1] 7.51 µM
inactive: [1] | [2] | [3] | [4] | [5] | [6] | [7] | [8] | [9] | [10]

CN(C)C=O
inactive: all assays above

CCCCCCCCCCCCCCCS(=O)(=O)Oc1ccccc1
inactive: all assays above

CCOC(=O)CC(O)(CC(=O)OCC)C(=O)OCC
inactive: all assays above

COCC(C)OCC(C)O (configuration not stated)
inactive: all assays above

CC(C)CCCCCCOC(=O)CCCCC(=O)OCCCCCCC(C)C
inactive: all assays above

COCC(C)O (configuration not stated)
inactive: all assays above

OCCC(F)(F)C(F)(F)C(F)(F)C(F)(F)C(F)(F)C(F)(F)C(F)(F)C(F)(F)F
active: [1] 47.9 µM and 20.6 µM | [2] 18.3 µM and 24.1 µM | [3] 41.3 µM and 22.7 µM | [4] 12.7 µM and 17.9 µM | [5] 33.5 µM and 28.7 µM | [7] 16.7 µM and 24.8 µM | [8] 27.9 µM and 27.7 µM | [9] 20.9 µM and 22.9 µM
inactive: [1] | [2] | [3] | [4] | [5] | [6] | [7] | [8] | [9] | [10]

CCCCCCCCCCCCCC[N+](C)(C)C
active: [2] 3.18 µM | [3] 2.83 µM | [4] 3.88 µM | [5] 8.17 µM | [6] 1.52 µM | [7] 2.63 µM | [8] 4.85 µM | [9] 4.06 µM | [10] 9.39 µM
inactive: [1]

c1ccc2c(c1)ccc1ccccc12
inactive: all assays above

O=C(OCCOCCOC(=O)c1ccccc1)c1ccccc1
inactive: all assays above

CC(C)(C)c1cccc(C(C)(C)C)c1O
inactive: all assays above
